Data published in PubChem BioAssay (NCI).
This is part of a sample that, as a whole, favours compounds with a hit. Of some 83,000 tested, about 20% had one in any assay.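 Percent growth is the endpoint: 0 to 100 indicates growth inhibition (40 means 60% inhibition), 0 means no net growth, and negative values indicate cell death.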 Unmarked numbers belong to inactive results. Calls of active or inactive are those of the source. How the source made its calls: active means growth percent below 10; inactive means the rest.

These compounds were tested on U251 CNS (assay: NCI-60 one-dose screen, 48 h (100 = growth as untreated, 0 = no growth, -100 = all killed)). Details: 10 µM unless noted.

In order of falling growth:
1. O=C(NCCNC(=O)Oc1cccc2ccccc12)Oc1cccc2ccccc12  116%
2. COc1ccc(NS(=O)(=O)N2CCCCC2)cc1  111%
3. COc1ccc(-c2cnc(SCC(=O)Nc3ccc(-c4nc5ccccc5s4)cc3)n2-c2ccc(OC)cc2)cc1  109%
4. Nc1nc2c(c(=O)[nH]1)C1(C(=O)Nc3ccccc31)c1c(nc(N)[nH]c1=O)N2  107%
5. N#Cc1c(NC(=O)c2ccco2)[n+]([O-])c2cc(Cl)c(Cl)cc2[n+]1[O-]  102%
6. O=C1NC(=O)/C(=C/c2ccc(Cl)cc2Cl)N1  102%
7. CC1(C)CC2(C)CC(=O)C1C(C(=O)O)C2C(=O)O (stereo not given)  101%
8. O=C1CNc2cc(Cl)ccc2N1  101%
9. COC(=O)c1cc2oc(/C=N\NC(=O)c3cc4oc(C)c(C)c4[nH]3)cc2[nH]1  100%
10. CCCCCN1C(=O)CCC1=O  99%
11. O=C1NCCc2c1noc2-c1ccccc1  98.5%
12. Nc1nc(SCc2cccnc2)c2ncn(C3OC(CO)C(O)C3O)c2n1 (stereo not given)  98.3%
13. O=C(CSc1nnc(-c2cc(-c3ccccc3)nc3ccccc23)o1)c1ccc(Br)cc1  98.2%
14. O=c1oc2c(cc1-c1ccc([N+](=O)[O-])cc1)C(O)Oc1ccccc1-2 (stereo not given)  97.6%
15. COc1ccccc1-n1c(-c2ccc(O)cc2C)cn2c3c(=O)[nH]c(=O)n(C)c3nc12  97.6%
16. O=C(Nc1ccccc1S)c1ccccc1  94.8%
17. C/C(=C\CCc1ccoc1)CC/C=C(\C)CCCNc1ccc(F)cc1  94.2%
18. CC(C)Sc1nc(Cl)c(C#N)c(-c2ccc(F)cc2)n1  92.9%
19. CCOC(=O)c1cc2oc(/C=C/c3cc(=O)c4cc(Cl)ccc4o3)cc2[nH]1  92.5%
20. COc1cccc(-c2nc(-c3ccc(N)cc3)co2)c1  92.2%
21. CCc1nn2c(-c3ccc(Cl)cc3C)c(-c3cc(OC)c(OC)c(OC)c3)nc2s1  89.7%
22. Cc1cc(C)cc(S(=O)(=O)n2ccc(-c3ccc4c(c3)CCC(C)(C)O4)n2)c1  85.6%
23. CC(=O)N1N=C(c2ccc(Cl)cc2)CC1c1c(C)nn(-c2ccccc2)c1N(C)Cc1ccccc1 (stereo not given)  68.6%
24. COc1ccc(-c2cc(-c3cccnc3)nc3sc(C(=O)Nc4ccccc4)c(N)c23)cc1OC  61.3%
25. COc1cc(Cl)cc(-c2nn(-c3cccc(NC(=O)c4cc(C(F)(F)F)cc(C(F)(F)F)c4)c3)cc2-c2ccncc2)c1  60.7%
26. COc1ccc2c(c1)[n+](=O)c(C(=O)/C=C/c1cc(OC)c(OC)c(OC)c1)c(C)n2[O-]  55.6%
27. COc1cc(/C=C/C(=O)c2c(C)n([O-])c3ccccc3[n+]2=O)cc(OC)c1OC  47.7%
28. C=C1CC[C@@H]2[C@](C)(COC(C)=O)[C@H](OC(C)=O)CC[C@@]2(C)[C@@H]1CC(NCc1ccccc1)C1=CCOC1=O (stereo not given in full)  47.6%
29. Cc1cc(C(=O)Nc2ccc3cc(CN4CCOCC4)ccc3n2)c(C)n1-c1ccccc1  46.3%
30. Cc1[nH]ccc2cc3nc4ccccc4c3cc12  26.4%
31. Nc1c(C(=O)Nc2cccc(Cl)c2)sc2nc3c(cc12)C(O)CCC3 (stereo not given)  17.4%
32. O=C(c1ccccc1)C(CN1CCCCC1)c1ccccc1 (stereo not given)  15.9%
33. COc1ccc2c(c1)c(CC(=O)[Se]C)c(C)n2C(=O)c1ccc(Cl)cc1  14.9%
34. c1ccc2c(-c3nc4ccccc4[nH]3)cccc2c1  12.5%

For `O=C1c2cc3c(cc2-c2c1c1ccc(Cl)cc1c(=O)n2CCCNCCO)OCO3`, the growth was -94.6% (active).
For `O=C(Nc1cccc(-n2cc(-c3ccncc3)c(-c3cc(O)cc(Cl)c3)n2)c1)Nc1ccc(Cl)c(Cl)c1`, the growth was -56.5% (active).
In the case of `COc1cc(/C=C/c2cc(/C=C/c3ccc(O)c(OC)c3)n(C(=O)Cc3ccccc3)n2)ccc1O`, the growth was -2.58% (active).
With `Cc1cc2c(cc1C)[n+](Cc1ccc3ccccc3c1)cn2Cc1ccc2ccccc2c1` the growth was -91.6% (active).
`CCN(CC)CCCCCCCNc1c2ccc(Cl)cc2nc2ccc(OC)cc12` was tested, and the growth was -70.2% (active).
With `COC(=O)[C@H](Cc1cn(C)cn1)NC(=O)[C@H](C)NC(=O)Nc1cc(C(F)(F)F)cc(C(F)(F)F)c1` the growth was -93.8% [100 µM] (active).

The compounds below were run on PC-3 prostate in the same assay as above. Details: 10 µM unless noted.

In order of falling growth:
1. N#Cc1c(NC(=O)c2ccco2)[n+]([O-])c2cc(Cl)c(Cl)cc2[n+]1[O-]  125%
2. CC1(C)CC2(C)CC(=O)C1C(C(=O)O)C2C(=O)O (stereo not given)  108%
3. O=C(CSc1nnc(-c2cc(-c3ccccc3)nc3ccccc23)o1)c1ccc(Br)cc1  107%
4. CC(C)Sc1nc(Cl)c(C#N)c(-c2ccc(F)cc2)n1  106%
5. O=C1CNc2cc(Cl)ccc2N1  104%
6. Nc1nc2c(c(=O)[nH]1)C1(C(=O)Nc3ccccc31)c1c(nc(N)[nH]c1=O)N2  103%
7. COc1cccc(-c2nc(-c3ccc(N)cc3)co2)c1  98.2%
8. COc1ccc(-c2cnc(SCC(=O)Nc3ccc(-c4nc5ccccc5s4)cc3)n2-c2ccc(OC)cc2)cc1  97%
9. O=C1NC(=O)/C(=C/c2ccc(Cl)cc2Cl)N1  96.5%
10. CCCCCN1C(=O)CCC1=O  95.1%
11. C/C(=C\CCc1ccoc1)CC/C=C(\C)CCCNc1ccc(F)cc1  94.9%
12. O=C1NCCc2c1noc2-c1ccccc1  94.5%
13. COc1ccc(NS(=O)(=O)N2CCCCC2)cc1  91.8%
14. Nc1nc(SCc2cccnc2)c2ncn(C3OC(CO)C(O)C3O)c2n1 (stereo not given)  89.4%
15. O=C(Nc1ccccc1S)c1ccccc1  88.5%
16. CCOC(=O)c1cc2oc(/C=C/c3cc(=O)c4cc(Cl)ccc4o3)cc2[nH]1  85.2%
17. Cc1cc(C)cc(S(=O)(=O)n2ccc(-c3ccc4c(c3)CCC(C)(C)O4)n2)c1  82.4%
18. O=C(NCCNC(=O)Oc1cccc2ccccc12)Oc1cccc2ccccc12  78.5%
19. COc1ccccc1-n1c(-c2ccc(O)cc2C)cn2c3c(=O)[nH]c(=O)n(C)c3nc12  77.1%
20. COC(=O)c1cc2oc(/C=N\NC(=O)c3cc4oc(C)c(C)c4[nH]3)cc2[nH]1  72%
21. CCc1nn2c(-c3ccc(Cl)cc3C)c(-c3cc(OC)c(OC)c(OC)c3)nc2s1  64.1%
22. COc1ccc2c(c1)[n+](=O)c(C(=O)/C=C/c1cc(OC)c(OC)c(OC)c1)c(C)n2[O-]  59.9%
23. O=c1oc2c(cc1-c1ccc([N+](=O)[O-])cc1)C(O)Oc1ccccc1-2 (stereo not given)  57.5%
24. COc1ccc(-c2cc(-c3cccnc3)nc3sc(C(=O)Nc4ccccc4)c(N)c23)cc1OC  56.9%
25. c1ccc2c(-c3nc4ccccc4[nH]3)cccc2c1  54.1%
26. O=C(c1ccccc1)C(CN1CCCCC1)c1ccccc1 (stereo not given)  49.8%
27. CC(=O)N1N=C(c2ccc(Cl)cc2)CC1c1c(C)nn(-c2ccccc2)c1N(C)Cc1ccccc1 (stereo not given)  39.3%
28. COc1cc(Cl)cc(-c2nn(-c3cccc(NC(=O)c4cc(C(F)(F)F)cc(C(F)(F)F)c4)c3)cc2-c2ccncc2)c1  35.6%
29. Cc1[nH]ccc2cc3nc4ccccc4c3cc12  33.4%
30. Nc1c(C(=O)Nc2cccc(Cl)c2)sc2nc3c(cc12)C(O)CCC3 (stereo not given)  28.5%
31. COc1cc(/C=C/C(=O)c2c(C)n([O-])c3ccccc3[n+]2=O)cc(OC)c1OC  25.5%
32. COc1ccc2c(c1)c(CC(=O)[Se]C)c(C)n2C(=O)c1ccc(Cl)cc1  24.2%
33. C=C1CC[C@@H]2[C@](C)(COC(C)=O)[C@H](OC(C)=O)CC[C@@]2(C)[C@@H]1CC(NCc1ccccc1)C1=CCOC1=O (stereo not given in full)  10.1%

For `O=C1c2cc3c(cc2-c2c1c1ccc(Cl)cc1c(=O)n2CCCNCCO)OCO3`, the growth was -85.5% (active).
`O=C(Nc1cccc(-n2cc(-c3ccncc3)c(-c3cc(O)cc(Cl)c3)n2)c1)Nc1ccc(Cl)c(Cl)c1` was tested, and the growth was -1.66% (active).
For `COc1cc(/C=C/c2cc(/C=C/c3ccc(O)c(OC)c3)n(C(=O)Cc3ccccc3)n2)ccc1O`, the growth was 3.01% (active).
With `Cc1cc2c(cc1C)[n+](Cc1ccc3ccccc3c1)cn2Cc1ccc2ccccc2c1` the growth was -84% (active).
With `CCN(CC)CCCCCCCNc1c2ccc(Cl)cc2nc2ccc(OC)cc12` the growth was -56.1% (active).
With `Cc1cc(C(=O)Nc2ccc3cc(CN4CCOCC4)ccc3n2)c(C)n1-c1ccccc1` the growth was 4.55% (active).
With `COC(=O)[C@H](Cc1cn(C)cn1)NC(=O)[C@H](C)NC(=O)Nc1cc(C(F)(F)F)cc(C(F)(F)F)c1` the growth was -83.7% [100 µM] (active).
